# Measured values published in the supplement of paper PMC8699584.
# Structures can show the parent of a compound that is named as a salt. ± gives the standard deviation of the averaged measurements.
# Tests used:
# Molm13 = assay: cell viability relative to DMSO control (bortezomib = 0%); higher = less growth inhibition; details: 10 nM; 72 h
# Summary of the method: (§1)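 In duplicate runs, a library of 679 approved and investigational compounds in 384-well plates received acute myeloid leukemia cells at 1000 cells per well in 50 µL, with each compound at a single 10 nM dose for 72 h. CellTiter-Glo luminescence, read on an EnVision reader, served as the viability measure. Each plate was normalized by linear regression between DMSO-treated cells (100%) and positive-control-treated cells (0%).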
# Mv4-11 = assay: as above; details: 10 nM; 72 h
# Summary of the method: as §1
SMILES,cell viability (Molm13) [%],cell viability (Mv4-11) [%]
O=c1ncn2nc(Sc3ccc(F)cc3F)ccc2c1-c1c(Cl)cccc1Cl,89.6 ± 1.7,108 ± 6.4
COCCOc1cnc2ccn([C@H](C)c3nnc4c(F)cc(-c5cnn(C)c5)cn34)c(=O)c2c1,104 ± 13,115 ± 1.6
CN1C(=O)C(Cc2c[nH]c3ccccc23)NC1=S (centres undefined) [Necrostatin-1],106 ± 9.9,93.4 ± 10
COc1cc2ncnc(Nc3cccc(Cl)c3)c2cc1OC,98.7 ± 14,108 ± 7.1
Cc1ccc(F)c(NC(=O)Nc2ccc(-c3cccc4[nH]nc(N)c34)cc2)c1 [Linifanib (ABT-869)],61.8 ± 4,73.9 ± 13
COc1ccc(S(=O)(=O)Nc2ccccc2CN(C)C/C=C/c2ccc(Cl)cc2)cc1 [KN-92 (hydrochloride)],129 ± 18,109 ± 10
N#Cc1c(NC(=O)c2cccc3ccccc23)sc2c1CCCC2,102 ± 21,114 ± 4.2
C[C@H]1[C@H](C)CC[C@]2(C(=O)O)CC[C@]3(C)C(=CC[C@@H]4[C@@]5(C)C[C@@H](O)[C@H](O)[C@@](C)(CO)[C@@H]5CC[C@]43C)[C@H]12 [Asiatic acid],107 ± 22,103 ± 4.2
CCOc1ccn(-c2ccc(F)cc2)c(=O)c1C(=O)Nc1ccc(Oc2ccnc(N)c2Cl)c(F)c1,102.7 ± 0.96,114 ± 7
COc1ccc(C(=C2C(=O)Nc3ccccc32)c2ccc(OC)cc2)cc1,95.1 ± 2.4,103 ± 5
CS(=O)(=O)N1CCN(Cc2cc3nc(-c4cccc5[nH]ncc45)nc(N4CCOCC4)c3s2)CC1,89.9 ± 12,106.7 ± 0.54
COc1cc2c(Oc3ccc4[nH]c(C)cc4c3F)ncnc2cc1OCCCN1CCCC1 [Cediranib (AZD2171)],107 ± 23,107 ± 10
